{"source": "PubChem BioAssay (Tox21)", "note": "The source made the active and inactive calls. Calls come from the whole dose curve; as a rule, active = well fitted curve in the direction sought with a large enough effect in the repeat runs; inconclusive = weak or mixed curves; inactive = flat fitted curve, though single readings scatter. % is set by controls: 0 for no effect and ±100 for the full control effect."}
{"assay": "qHTS assay to test for compound auto fluorescence at 460 nm (blue) in HepG2 cells (AID 720687)", "details": "autofluorescence 405/460 nm, 1 h; series mostly up to 91.3 µM; fluorescence, % of fluorescent control: at the top concentration", "source_text": "U.S. Tox21 Program National Center for Advancing Translational Sciences [NCATS] NIH Chemical Genomics Center [NCGC] U.S. Environmental Protection Agency [EPA] National Institutes of Environmental Health Sciences [NIEHS] National Toxicology Program [NTP] U.S. Food and Drug Administration [FDA] Tox21 Assay Overview: Compound auto fluorescence often interferes with screening of the compound library against various biological targets and signaling pathways. Some of these compounds may have fluorophoric properties. Such properties may interfere with the assay outputs resulting in false positives and/or negatives. To decrease such complications and ensure the compound activities are relevant in terms of biological response, the Tox21 10K compound library was screened for auto fluorescence. From the fluorophores used as reporter signals in our screening assays, the auto fluorescence equivalencies of compounds against three fluorophores have been evaluated: Triamterene, Fluorescein and Rose Bengal sodium for blue, green and red fluorescence, respectively. The fluorescence intensities were measured using Excitation/Emission wavelengths at 405/460nm, 485/535nm and 540/590nm for blue, green and red labels, respectively. This assay includes the blue fluorescence data.\nTox21 Assay Protocol Summary: 2,000 HepG2 cells in 5 uL of culture medium (MEM containing 10% FBS) per well were dispensed into black wall/clear bottom 1536-well plates using a Multidrop Combi Dispenser (ThermoFisher Scientific, Waltham, MA). The assay plates were incubated overnight at 37 C to allow cell attachment to the well bottom, followed by the transfer of 23 nL compound or DMSO vehicle by a pintool work station (Kalypsys , San Diego, CA). After the assay plates were incubated for 1 hr at 37 C and 5% CO2, fluorescence intensities in the assay plates were measured by an Envision (PerkinElmer, Shelton, CT) plate reader using three labels for measuring blue, green and red fluorescence at […] 460, 535 and 590 nm respectively."}
{"smiles": "O=C(OCC(O)CO)c1ccccc1Nc1ccnc2cc(Cl)ccc12", "note": "(stereo not given)", "fluorescence, % of fluorescent control": "0.322% [at 18.6 µM] (inactive)"}
{"smiles": "O=C(/C=C/c1ccc(O)c(O)c1)O[C@@H]1C[C@@](OC(=O)/C=C/c2ccc(O)c(O)c2)(C(=O)O)C[C@@H](O)[C@@H]1O", "fluorescence, % of fluorescent control": "0.152% [at 46 µM] (inactive)"}
{"smiles": "CCOC(=O)c1ccccc1C(=C1C=C(Br)C(=O)C(Br)=C1)c1cc(Br)c(O)c(Br)c1", "fluorescence, % of fluorescent control": "-0.0242% (inactive)"}
{"smiles": "CCC(=O)OC", "fluorescence, % of fluorescent control": "-0.0541% (inactive)"}
{"smiles": "O=[N+]([O-])c1cc(C2CCCCC2)c(O)c([N+](=O)[O-])c1", "fluorescence, % of fluorescent control": "-0.557% (inactive)"}
{"smiles": "CC(=O)OCC[N+](C)(C)C", "fluorescence, % of fluorescent control": "-0.067% [at 46 µM] (inactive)"}
{"smiles": "Cc1cc(C)c(N)cc1C", "fluorescence, % of fluorescent control": "0.146% (inactive)"}
{"smiles": "CC(CCC(=O)O)C(=O)O", "note": "(stereo not given)", "fluorescence, % of fluorescent control": "-0.0882% (inactive)"}
{"smiles": "O=c1cc(-c2ccccc2)oc2cc(O)cc(O)c12", "fluorescence, % of fluorescent control": "-0.24% (inactive)"}
{"smiles": "NC(=O)c1ccncc1", "fluorescence, % of fluorescent control": "0.112% [at 95.7 µM] (inactive)"}
{"smiles": "CN1CC(=O)N2[C@H](c3ccc4c(c3)OCO4)c3[nH]c4ccccc4c3C[C@@H]2C1=O", "fluorescence, % of fluorescent control": "0.0352% [at 46 µM] (inactive)"}
{"smiles": "COc1cc(N)c(Cl)cc1C(=O)NC1CCN(CCCOc2ccc(F)cc2)CC1OC", "note": "(stereo not given)", "fluorescence, % of fluorescent control": "0.156% [at 18.6 µM] (inactive)"}
{"smiles": "C=C1CCC2CC1C2(C)C", "note": "(stereo not given)", "fluorescence, % of fluorescent control": "-0.0105% (inactive)"}
{"smiles": "O=[N+]([O-])c1ccc(Nc2ccc(Nc3ccccc3)c(S(=O)(=O)O)c2)c([N+](=O)[O-])c1", "fluorescence, % of fluorescent control": "-0.657% (inactive)"}
{"smiles": "C1COC1", "fluorescence, % of fluorescent control": "0.002% (inactive)"}
{"smiles": "Oc1c(I)cc(I)c2cccnc12", "fluorescence, % of fluorescent control": "-0.135% [at 46 µM] (inactive)"}
{"smiles": "COc1cc(C(=O)NCCCCCC(=O)O)cc(OC)c1OC", "fluorescence, % of fluorescent control": "0.0087% [at 46 µM] (inactive)"}
{"smiles": "Cc1c(C)c2c(c(C)c1OC(=O)CCC(=O)OCCO)CC[C@@](C)(CCC[C@H](C)CCC[C@H](C)CCCC(C)C)O2", "fluorescence, % of fluorescent control": "0.0352% [at 46 µM] (inactive)"}
{"smiles": "CC(C)(c1ccccc1)c1ccccc1", "fluorescence, % of fluorescent control": "0.162% (inactive)"}
{"smiles": "C[C@@H](O)[C@H]1C(=O)N2C(C(=O)O)=C([C@H]3CCCO3)S[C@H]12", "fluorescence, % of fluorescent control": "0.752% [at 46 µM] (inactive)"}
{"smiles": "NCCNCCO", "fluorescence, % of fluorescent control": "0.583% [at 95.7 µM] (inactive)"}
{"smiles": "CC(=O)N/N=C/c1ccc([N+](=O)[O-])o1", "fluorescence, % of fluorescent control": "1.74% [at 46 µM] (inactive)"}
{"smiles": "O=C(O)CCc1nc(-c2ccccc2)c(-c2ccccc2)o1", "fluorescence, % of fluorescent control": "0.0371% [at 46 µM] (inactive)"}
{"smiles": "CC(=O)Oc1ccc([N+](=O)[O-])cc1CCl", "fluorescence, % of fluorescent control": "-0.496% (inactive)"}
{"smiles": "CC(C)c1nc(CN(C)C(=O)N[C@H](C(=O)N[C@@H](Cc2ccccc2)C[C@H](O)[C@H](Cc2ccccc2)NC(=O)OCc2cncs2)C(C)C)cs1", "Potency": "inactive"}
{"smiles": "Cc1ccc(C(C)(C)O)cc1", "fluorescence, % of fluorescent control": "0.0267% (inactive)"}
{"smiles": "COc1ncnc(NS(=O)(=O)c2ccc(N)cc2)c1OC", "fluorescence, % of fluorescent control": "0.0428% [at 46 µM] (inactive)"}
{"smiles": "CCC1NC(=O)c2cc(S(N)(=O)=O)c(Cl)cc2N1", "note": "(stereo not given)", "fluorescence, % of fluorescent control": "-0.0496% [at 18.6 µM] (inactive)"}
{"smiles": "CC(=O)Nc1cc(S(=O)(=O)O)cc2cc(S(=O)(=O)O)c(N=Nc3ccccc3)c(O)c12", "fluorescence, % of fluorescent control": "-0.0428% (inactive)"}
{"smiles": "COc1cc(C(=O)NC2CCN(C)CC2)ccc1Nc1ncc2c(n1)N(C1CCCC1)CC(F)(F)C(=O)N2C", "fluorescence, % of fluorescent control": "0.103% (inactive)"}
{"smiles": "CC1=Nc2ccc3ccccc3c2C1(C)C", "fluorescence, % of fluorescent control": "0.132% (inactive)"}
{"smiles": "CCCCCCCCCI", "fluorescence, % of fluorescent control": "0.0928% [at 95.7 µM] (inactive)"}
{"smiles": "CCCCCCCC/C=C\\CCCCCCCCCCCC(=O)O", "fluorescence, % of fluorescent control": "0.144% [at 95.7 µM] (inactive)"}
{"smiles": "CCc1ccccc1", "fluorescence, % of fluorescent control": "0.147% (inactive)"}
{"smiles": "CCCCCC[C@@H](O)C/C=C\\CCCCCCCC(=O)OCC(O)CO", "note": "(stereo not given in full)", "fluorescence, % of fluorescent control": "-0.0899% (inactive)"}
{"smiles": "CC(C)C(O)(c1ccc(OC(F)(F)F)cc1)c1cncnc1", "note": "(stereo not given)", "fluorescence, % of fluorescent control": "0.112% (inactive)"}
{"smiles": "C=CC(=O)OCC1CC2CC1C1CCC(COC(=O)C=C)C21", "note": "(stereo not given)", "fluorescence, % of fluorescent control": "0.0497% (inactive)"}
{"smiles": "CCCCCC[C@@H](O)C/C=C\\CCCCCCCC(=O)O", "Potency": "inactive"}
{"smiles": "NNC(=O)CP(=O)(c1ccccc1)c1ccccc1", "fluorescence, % of fluorescent control": "-0.0749% [at 46 µM] (inactive)"}
{"smiles": "Cc1cccc(O)c1N", "fluorescence, % of fluorescent control": "0.135% (inactive)"}
